The campaign covered roughly 100,000 compounds. About 770 (0.77%) were called active. The entries come from a sample that favours actives as a whole. Values without a mark were called inactive. Cut-off read from the data, not from the text of the source: active = inhibition above about 50%; inactive = the rest.
The compounds below were run against Gag-Pol polyprotein (Human immunodeficiency virus type 1 group M subtype B (isolate HXB2)) (UniProt P04585) (assay: RNase H inhibition, HIV 1 Gag Pol polyprotein, FRET biochemical assay, screening (AID 372)). Settings: HIV-1 RT RNase H, FRET RNA/DNA substrate fluorescence; at 10 µM; active compounds read high.

Q: For `COc1ccccc1CC(=O)Nc1ccc(C)c(Cl)c1`, which inhibition is on record?
A: 5%

Q: For `COc1ccc(/C=C2\SC(=S)N(CCC(=O)OC3CCCCC3)C2=O)cc1`, which inhibition is on record?
A: 4%

Q: Which inhibition does the source give for `COc1ccc(N2C(=O)/C(=C\c3ccc([N+](=O)[O-])o3)C(=O)NC2=S)cc1` here?
A: 43%

Q: `CCOc1ccc(NC(=O)CC2S/C(=N\N=C(/C)c3ccc(F)cc3)NC2=O)cc1` (stereo not drawn) was tested. Which inhibition did it give?
A: 6%

Q: With `Cc1cc(C)c(N/C=C(\C#N)c2nc(-c3ccc(Cl)cc3Cl)cs2)c(C)c1` as the compound, how does the inhibition read?
A: 27%

Q: Which inhibition does the source give for `CCOC(=O)C1=C(C)NC2=C(C(=O)CC(c3ccccc3)C2)C1c1cccc([N+](=O)[O-])c1` (stereo not drawn) here?
A: 15%

Q: With `COc1ccc2ccccc2c1/C=C1/C(=O)NC(=O)N(Cc2ccco2)C1=O` as the compound, how does the inhibition read?
A: 50% (active)

Q: How did the inhibition turn out when `CC(C)NS(=O)(=O)c1ccc(Br)cc1` was run?
A: 0%

Q: With `C=CCc1ccc(OCCCOc2c(Cl)cccc2Cl)c(OC)c1` as the compound, how does the inhibition read?
A: 42%

Q: With `O=C1C2C3C=CC(CC3)C2C(=O)N1/N=C/c1ccccc1O` (stereo not drawn) as the compound, how does the inhibition read?
A: 0%

Q: How did the inhibition turn out when `O=C1/C(=C\c2ccc(-c3ccc([N+](=O)[O-])cc3)o2)SC(=S)N1c1ccc(O)cc1` was run?
A: 52% (active)

Q: With `COc1ccc(-c2nc3cc(NC(=O)c4ccc(C)c([N+](=O)[O-])c4)ccc3o2)cc1` as the compound, how does the inhibition read?
A: 61% (active)

Q: For `COc1ccc(CC(=O)N/N=C/c2ccc(-c3cc(Cl)ccc3C)o2)cc1`, which inhibition is on record?
A: 74% (active)

Q: `Cc1sc(NC(=O)c2ccc(-c3ccccc3)cc2)c(C(N)=O)c1C` was tested. Which inhibition did it give?
A: 13%

Q: How did the inhibition turn out when `O=c1nc(/C=C/c2ccc(-c3ccc(F)c(Cl)c3)o2)cc(C(F)(F)F)[nH]1` was run?
A: 48%

Q: `COc1ccc(-c2cc(C(=O)Nc3cccc(Cl)c3)c3ccccc3n2)cc1OC` was tested. Which inhibition did it give?
A: 14%

Q: With `O=C1C2C3C=CC(CC3)C2C(=O)N1/N=C/c1ccc(O)cc1` (stereo not drawn) as the compound, how does the inhibition read?
A: 0%

Q: With `O=C1c2ccccc2C(=O)N1c1ccc(-c2nc3ccccc3[nH]2)cc1` as the compound, how does the inhibition read?
A: 0%

Q: With `Oc1c(Br)cc(Br)cc1/C=N/Nc1nnc2c(n1)[nH]c1ccccc12` as the compound, how does the inhibition read?
A: 2%

Q: Which inhibition does the source give for `O=C1NC(=Nc2cccc(Cl)c2Cl)S/C1=C\c1ccc(O)cc1` here?
A: 12%

Q: `CCN1C(=O)/C(=C2\SC(=S)N(c3ccc(Br)cc3)C2=O)c2ccccc21` was tested. Which inhibition did it give?
A: 57% (active)

Q: Which inhibition does the source give for `O=C(O)Cn1cc(/C=C2\C(=O)NC(=S)N(c3ccccc3F)C2=O)c2ccccc21` here?
A: 55% (active)

Q: With `COc1ccccc1N1CCN(C(=O)Cc2ccc(Cl)cc2)CC1` as the compound, how does the inhibition read?
A: 5%

Q: How did the inhibition turn out when `Cc1c(N2C(=O)S/C(=C\c3cccc([N+](=O)[O-])c3)C2=O)c(=O)n(-c2ccccc2)n1C` was run?
A: 59% (active)

Q: How did the inhibition turn out when `COc1cc(OC)cc(C(=O)N2CCN(Cc3ccccc3[N+](=O)[O-])CC2)c1` was run?
A: 6%

Q: How did the inhibition turn out when `Cc1ccc2nc(-c3cc(NC(=S)NC(=O)c4cccc(F)c4)ccc3Cl)oc2c1` was run?
A: 51% (active)

Q: With `Cc1cccc(OCCCOc2cccc(/C=c3\sc4nc5ccccc5n4c3=O)c2)c1` as the compound, how does the inhibition read?
A: 3%

Q: How did the inhibition turn out when `CCOC(=O)c1c(C)oc2ccc(OC(=O)c3ccc(C)cc3)cc12` was run?
A: 0%

Q: `CC1=C(C(=O)OCC2CCCCC2)C(c2ccccc2F)NC(=O)N1` (stereo not drawn) was tested. Which inhibition did it give?
A: 17%

Q: For `COc1ccc(N2C(=O)/C(=C/c3ccc(-c4ccc([N+](=O)[O-])c(C)c4)o3)SC2=S)cc1`, which inhibition is on record?
A: 64% (active)

Q: With `CC(C)=NNC(=O)/C(=C/C=C/c1ccccc1)NC(=O)c1ccccc1` as the compound, how does the inhibition read?
A: 7%

Q: For `O=C(NC(=S)Nc1cccc(-c2nc3cc(Cl)ccc3o2)c1)c1ccc(F)cc1`, which inhibition is on record?
A: 57% (active)

Q: `COc1ccc(Br)cc1/C=C1\SC(N2CCOCC2)=NC1=O` was tested. Which inhibition did it give?
A: 52% (active)

Q: `Cc1ccc(-n2c(C)cc(C=C3C(=O)NC(=S)NC3=O)c2C)cc1C` was tested. Which inhibition did it give?
A: 19%

Q: `O=C(N/N=C/c1ccc(O)c(O)c1)c1ccc(Br)cc1` was tested. Which inhibition did it give?
A: 41%

Q: With `COc1ccc(/C=C/C(=O)NC(=S)Nc2ccc(I)cc2)cc1` as the compound, how does the inhibition read?
A: 8%

Q: With `COc1ccc(C2CC(=O)C=C(Nc3ccccc3N)C2)cc1OC` (stereo not drawn) as the compound, how does the inhibition read?
A: 10%

Q: With `Cc1cc(C)c(S(=O)(=O)NC(=O)C23CC4CC(CC(C4)C2)C3)c(C)c1` as the compound, how does the inhibition read?
A: 2%

Q: `COc1cccc(C(=O)N2c3cc(OC)ccc3-c3c(ssc3=S)C2(C)C)c1` was tested. Which inhibition did it give?
A: 54% (active)

Q: Which inhibition does the source give for `O=C(COc1ccc([N+](=O)[O-])cc1)Nc1ccc2oc(-c3cccc(Cl)c3)nc2c1` here?
A: 9%

Q: With `CCC(C(=O)Nc1nc(-c2ccccc2)c(C)s1)c1ccccc1` (stereo not drawn) as the compound, how does the inhibition read?
A: 10%

Q: `Oc1ccccc1C(=S)N1CCOCC1` was tested. Which inhibition did it give?
A: 24%

Q: Which inhibition does the source give for `CCOc1ccc(/C=C(/C#N)c2ccc(Cl)cc2)cc1Cl` here?
A: 54% (active)

Q: For `O=C(c1ccc(I)cc1)N1CCOCC1`, which inhibition is on record?
A: 0%

Q: `COc1cc(NC(=O)c2ccc(C(C)(C)C)cc2)ccc1NC(=O)c1cc2ccccc2o1` was tested. Which inhibition did it give?
A: 7%

Q: For `COc1ccc(OC)c(N2C(=O)C(Cl)=C(N3CCCCC3)C2=O)c1`, which inhibition is on record?
A: 14%

Q: Which inhibition does the source give for `O=C(Nc1nnc(CSCc2ccccc2)s1)Nc1ccc(Cl)cc1Cl` here?
A: 39%

Q: Which inhibition does the source give for `CCOc1ccc(C(=O)NC(=S)Nc2ccc3nn(-c4ccccc4)nc3c2)cc1[N+](=O)[O-]` here?
A: 18%

Q: How did the inhibition turn out when `COc1ccc(Nc2ccc(C(F)(F)F)cc2[N+](=O)[O-])cc1` was run?
A: 7%

Q: `CC(C)(C)N(Cc1ccccc1)C(=O)CCCN1C(=O)/C(=C/c2cccs2)SC1=S` was tested. Which inhibition did it give?
A: 37%

Q: How did the inhibition turn out when `Nc1cccc(-c2cc(C(=O)O)c3ccccc3n2)c1` was run?
A: 0%

Q: For `O=[N+]([O-])c1ccc(-c2ccco2)c(Cl)c1`, which inhibition is on record?
A: 14%

Q: For `O=C(Nc1c(Cl)cccc1Cl)c1ccccc1`, which inhibition is on record?
A: 7%

Q: Which inhibition does the source give for `Cc1ccc(-c2nc3cc(Cl)ccc3o2)cc1NC(=O)c1cccc([N+](=O)[O-])c1` here?
A: 57% (active)

Q: With `COc1ccc(C2=CC(=O)c3ccccc3C2=O)cc1` as the compound, how does the inhibition read?
A: 40%

Q: `CCOc1ccc(NC(=S)NC(=O)/C=C/c2ccc(OC)c(OC)c2)c([N+](=O)[O-])c1` was tested. Which inhibition did it give?
A: 2%

Q: With `CCc1c(C)sc(NC(=O)C2CCCCC2C(=O)O)c1C(N)=O` (stereo not drawn) as the compound, how does the inhibition read?
A: 48%

Q: `Cc1ccccc1C(=O)NC(=S)Nc1ccc2c3c(cccc13)CC2` was tested. Which inhibition did it give?
A: 21%

Q: How did the inhibition turn out when `COc1ccc(-c2csc(/C(C#N)=C/Nc3ccc(S(=O)(=O)Nc4nccs4)cc3)n2)cc1` was run?
A: 6%

Q: Which inhibition does the source give for `O=C(CN(c1ccc([N+](=O)[O-])cc1)S(=O)(=O)c1ccccc1)NC1CC2CCC1C2` (stereo not drawn) here?
A: 13%

Q: Which inhibition does the source give for `O=C(COc1ccc(Br)cc1Cl)NCc1cccnc1` here?
A: 0%

Q: Which inhibition does the source give for `CC(C)=NNC(=O)C(=O)Nc1ccc(Cl)c(Cl)c1` here?
A: 12%

Q: `CC(C)(C)C1=CC(C(C)(C)C)=C([N+](=O)[O-])C(=O)C1=O` was tested. Which inhibition did it give?
A: 6%

Q: `O=S(=O)(NCCSCc1ccccc1)c1ccc(Cl)cc1` was tested. Which inhibition did it give?
A: 15%

Q: Which inhibition does the source give for `CC(=O)N(C1=C(Cl)C(=O)c2ccccc2C1=O)c1ccc(Cl)cc1` here?
A: 32%

Q: With `CC(CCC(=O)Nc1ccc(F)cc1)CC(=O)Nc1ccc(F)cc1` (stereo not drawn) as the compound, how does the inhibition read?
A: 6%

Q: With `COc1ccc(C(=O)NC(=S)Nc2ccc(-c3nc4ccccc4[nH]3)cc2)cc1[N+](=O)[O-]` as the compound, how does the inhibition read?
A: 60% (active)

Q: With `N#C/C(=C\c1ccccc1[N+](=O)[O-])c1nc(-c2cc3cc([N+](=O)[O-])ccc3oc2=O)cs1` as the compound, how does the inhibition read?
A: 52% (active)

Q: Which inhibition does the source give for `CCOC(=O)C1=C(C)NC2=C(C(=O)CC(C)(C)C2)C1c1cccc(O)c1` (stereo not drawn) here?
A: 0%

Q: With `CC(=O)Nc1ccc(NS(=O)(=O)c2ccc(C)cc2C)cc1` as the compound, how does the inhibition read?
A: 2%

Q: `Cc1c(CCNC(=O)c2ccccc2F)c2ccccc2n1Cc1ccccc1` was tested. Which inhibition did it give?
A: 28%

Q: Which inhibition does the source give for `CC(=O)c1cccc(-c2ccc(/C=C3\C(=O)NC(=O)C(C#N)=C3C)o2)c1` here?
A: 43%

Q: `COc1cc(NC(=O)COc2ccc(C)c(C)c2)c(OC)cc1Cl` was tested. Which inhibition did it give?
A: 7%

Q: For `COc1cc(NC(=O)C(F)(F)F)c(Cl)cc1NC(=O)c1ccccc1`, which inhibition is on record?
A: 0%

Q: How did the inhibition turn out when `Brc1ccc(/C=N/Nc2ncnc3c2cnn3-c2ccccc2)cc1` was run?
A: 6%

Q: `C=CCc1cccc2cc(C(=O)Nc3ccc(NC(C)=O)cc3)c(=O)oc12` was tested. Which inhibition did it give?
A: 10%

Q: With `COc1ccc(/C=C2\SC(=O)N(c3c(C)n(C)n(-c4ccccc4)c3=O)C2=O)cc1` as the compound, how does the inhibition read?
A: 0%

Q: Which inhibition does the source give for `O=C(O)COc1ccc(N2C(=O)CCC2=O)cc1` here?
A: 12%

Q: How did the inhibition turn out when `Cc1cc2nn(-c3ccccc3)nc2cc1NC(=O)c1ccc([N+](=O)[O-])cc1Cl` was run?
A: 22%

Q: How did the inhibition turn out when `CCC(=O)Nc1ccc2nc(SCC(=O)Nc3ccc(C(C)=O)cc3)sc2c1` was run?
A: 14%

Q: `Cc1ccc(OCCOC(=O)Nc2ccc(Cl)c(Cl)c2)cc1` was tested. Which inhibition did it give?
A: 46%

Q: For `O=C(Cc1ccc(Cl)cc1)Nc1ccc2oc(-c3ccccc3Cl)nc2c1`, which inhibition is on record?
A: 54% (active)

Q: Which inhibition does the source give for `NS(=O)(=O)c1ccc(CNC2CC(=O)N(CCc3ccccc3)C2=O)cc1` (stereo not drawn) here?
A: 9%

Q: Which inhibition does the source give for `COc1ccc(/C=N/Nc2ccc([N+](=O)[O-])cc2)cc1Br` here?
A: 7%

Q: For `CCOC(=O)c1ccc(NC(=O)Cc2ccc(Br)cc2)cc1`, which inhibition is on record?
A: 3%

Q: How did the inhibition turn out when `COc1ccccc1CC(=O)Nc1ccc(F)cc1F` was run?
A: 55% (active)

Q: How did the inhibition turn out when `O=C1NC(=O)N(c2ccccc2)C(=O)/C1=C\c1cccc(OCc2ccc(F)cc2)c1` was run?
A: 9%

Q: Which inhibition does the source give for `O=C1S/C(=C/c2cccc(O)c2)C(=O)N1c1ccccc1` here?
A: 24%

Q: How did the inhibition turn out when `O=C(NNC(=O)c1sc2ccccc2c1Cl)Nc1ccc(Cl)cc1` was run?
A: 14%

Q: With `Clc1cccc(C=Nc2ccc(-c3ccc(N=Cc4cccc(Cl)c4Cl)cc3)cc2)c1Cl` as the compound, how does the inhibition read?
A: 17%

Q: How did the inhibition turn out when `O=C(N=Nc1c(O)n(CN2CCCCCC2)c2ccc(Br)cc12)c1cccnc1` was run?
A: 5%

Q: With `Cc1ccc(-c2n[nH]c(=S)n2N=Cc2ccccc2OCC(=O)O)cc1` as the compound, how does the inhibition read?
A: 12%

Q: Which inhibition does the source give for `Cc1ccc(/C=C2\SC(=Nc3ccc(F)cc3)NC2=O)o1` here?
A: 26%
